Growth inhibition, inhibition and outcome data for 20 compounds are collected here from PubChem BioAssay.

Values without a mark were called inactive. For some of these results: Results with a measured potency or affinity are listed apart. Activity calls are given as the source filed them. Unless noted, how the calls were made is not given here.

The nature of assay [1]: antimalarial activity against Dd2 strain (AID 2302;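 active means growth inhibition above 50% at the single 2 µM test dose, taken to imply half-maximal potency below 2 µM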;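 further: 0% = DMSO untreated growth and 100% = chloroquine plus artemisinin killed control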). The note with it: P. falciparum Dd2 in RBCs, LDH growth readout, 72 h; at 2 µM; hits give high values.
Assay [2] in a line: HepG2 cytotoxicity, primary screen, cytotoxicity control for P. falciparum antimalarial project, cell-based, ATP luminescence (AID 2303;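 active means inhibition above 50%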;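 further: 0% = DMSO wells and 100% = digitonin-killed cells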). The note with it: HepG2 viability, 24-48 h, at 10 µM, hits give high values.
The target in assay [3] is L-lactate dehydrogenase (Plasmodium falciparum (isolate CDC / Honduras)) (UniProt Q27743). As to the kind of experiment: PfLDH activity inhibition – cell lysate, 3D7 strain, counter-screen for P. falciparum growth inhibition project (AID 2304).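 Further: 0% = vehicle and 100% = reference inhibitor.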 The conditions noted are these: P. falciparum 3D7 crude extract, LDH APAD/NBT absorbance; at 2 µM; hits give high values.
Assay [4] can be described thus: inhibition of 3D7 malaria parasite growth – strain 3D7 (AID 2306).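 Further: 0% = DMSO wells and 100% = chloroquine plus artemisinin control wells.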 The conditions noted are these: P. falciparum 3D7 erythrocytic growth, LDH absorbance, 72 h; at 2 µM; hits give high values.
The target in assay [5] is Calcium-dependent protein kinase 1 (Plasmodium falciparum (isolate 3D7)) (UniProt P62344). As to the kind of experiment: PfCDPK1 kinase inhibitors, biochemical, TCAMS library (AID 1159585; cut-off not given, nearly all actives have IC50 up to about 0.98 µM;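 further: inhibitors leave more ATP so luminescence rises with inhibition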). The conditions noted are these: recombinant PfCDPK1, Kinase-Glo ATP depletion luminescence.
The target in assay [6] is Plasmodium falciparum protein kinase 6 (PK6, PF3D7_1337100) (UniProt Q8IDW1). The experiment in a line: PfPK6 kinase inhibitors, biochemical, TCAMS library (AID 1159586). The conditions noted are these: recombinant PfPK6, Kinase-Glo ATP depletion luminescence. On the technique in general: In Kinase-Glo more light means more ATP remaining.
For assay [7], the target named is Protein kinase 7 (PK7), Plasmodium falciparum 3D7 (PF3D7_0213400) (UniProt Q7YTF7). The experiment in a line: inhibition of Plasmodium PK7 catalytic activity – biochemical, TCAMS antimalarial set, Kinase-Glo luminescence (AID 1159587). The note with it: recombinant PfPK7, Kinase-Glo ATP depletion luminescence.
The target in assay [8] is Calcium-dependent protein kinase 4 (Plasmodium falciparum (isolate 3D7)) (UniProt Q8IBS5). As to the kind of experiment: PfCDPK4 kinase inhibitors, biochemical, TCAMS library (AID 1159588; cut-off not given, nearly all actives have IC50 up to about 0.91 µM). The note with it: recombinant PfCDPK4, Kinase-Glo ATP depletion luminescence.
Sequence of Calcium-dependent protein kinase 4 (Plasmodium falciparum (isolate 3D7)) (Q8IBS5 whole entry, looked up): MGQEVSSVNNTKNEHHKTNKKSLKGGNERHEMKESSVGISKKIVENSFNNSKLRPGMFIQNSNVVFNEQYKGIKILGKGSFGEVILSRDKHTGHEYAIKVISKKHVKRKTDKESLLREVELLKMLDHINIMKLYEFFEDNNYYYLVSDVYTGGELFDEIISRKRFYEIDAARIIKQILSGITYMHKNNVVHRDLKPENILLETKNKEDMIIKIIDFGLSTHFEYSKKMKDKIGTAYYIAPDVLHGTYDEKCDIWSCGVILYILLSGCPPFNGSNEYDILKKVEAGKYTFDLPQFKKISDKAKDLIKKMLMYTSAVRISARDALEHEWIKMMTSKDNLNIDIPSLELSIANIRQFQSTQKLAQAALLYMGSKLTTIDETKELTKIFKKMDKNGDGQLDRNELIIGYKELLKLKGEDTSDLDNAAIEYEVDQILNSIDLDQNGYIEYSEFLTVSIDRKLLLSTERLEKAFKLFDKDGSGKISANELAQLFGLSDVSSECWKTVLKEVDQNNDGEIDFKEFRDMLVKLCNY

Sequence of L-lactate dehydrogenase (Plasmodium falciparum (isolate CDC / Honduras)) (Q27743 whole entry, looked up): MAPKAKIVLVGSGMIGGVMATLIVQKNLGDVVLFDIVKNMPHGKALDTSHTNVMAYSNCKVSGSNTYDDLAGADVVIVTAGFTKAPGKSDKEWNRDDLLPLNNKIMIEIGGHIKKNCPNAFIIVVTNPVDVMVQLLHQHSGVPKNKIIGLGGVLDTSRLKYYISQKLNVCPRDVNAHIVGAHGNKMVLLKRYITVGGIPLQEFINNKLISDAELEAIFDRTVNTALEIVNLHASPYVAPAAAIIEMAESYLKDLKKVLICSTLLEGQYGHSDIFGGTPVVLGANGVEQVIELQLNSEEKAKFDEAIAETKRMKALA
Sequence of Calcium-dependent protein kinase 1 (Plasmodium falciparum (isolate 3D7)) (P62344 whole entry, looked up): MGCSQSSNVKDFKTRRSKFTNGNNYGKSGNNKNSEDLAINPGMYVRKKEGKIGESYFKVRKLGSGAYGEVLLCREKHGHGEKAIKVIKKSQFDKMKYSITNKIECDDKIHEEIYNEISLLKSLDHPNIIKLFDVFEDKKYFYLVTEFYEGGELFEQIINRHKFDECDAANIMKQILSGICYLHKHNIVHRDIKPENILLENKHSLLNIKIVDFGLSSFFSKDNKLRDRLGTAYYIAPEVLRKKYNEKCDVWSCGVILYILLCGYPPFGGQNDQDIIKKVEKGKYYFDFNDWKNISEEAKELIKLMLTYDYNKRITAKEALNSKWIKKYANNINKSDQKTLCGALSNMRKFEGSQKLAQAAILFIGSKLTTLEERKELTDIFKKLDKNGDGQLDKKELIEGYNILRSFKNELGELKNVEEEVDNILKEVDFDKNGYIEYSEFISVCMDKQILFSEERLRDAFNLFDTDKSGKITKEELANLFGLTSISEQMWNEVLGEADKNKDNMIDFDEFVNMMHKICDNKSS
Sequence of Plasmodium falciparum protein kinase 6 (PK6, PF3D7_1337100) (Q8IDW1 1-305): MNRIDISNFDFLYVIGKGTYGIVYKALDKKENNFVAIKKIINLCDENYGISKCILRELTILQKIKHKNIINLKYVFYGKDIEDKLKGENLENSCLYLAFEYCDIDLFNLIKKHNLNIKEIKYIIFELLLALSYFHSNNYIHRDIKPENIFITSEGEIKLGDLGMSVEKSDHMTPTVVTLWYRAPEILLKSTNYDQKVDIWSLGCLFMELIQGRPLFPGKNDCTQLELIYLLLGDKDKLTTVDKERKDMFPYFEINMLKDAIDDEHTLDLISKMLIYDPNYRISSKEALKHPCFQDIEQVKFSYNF
Sequence of Protein kinase 7 (PK7), Plasmodium falciparum 3D7 (PF3D7_0213400) (Q7YTF7 1-343): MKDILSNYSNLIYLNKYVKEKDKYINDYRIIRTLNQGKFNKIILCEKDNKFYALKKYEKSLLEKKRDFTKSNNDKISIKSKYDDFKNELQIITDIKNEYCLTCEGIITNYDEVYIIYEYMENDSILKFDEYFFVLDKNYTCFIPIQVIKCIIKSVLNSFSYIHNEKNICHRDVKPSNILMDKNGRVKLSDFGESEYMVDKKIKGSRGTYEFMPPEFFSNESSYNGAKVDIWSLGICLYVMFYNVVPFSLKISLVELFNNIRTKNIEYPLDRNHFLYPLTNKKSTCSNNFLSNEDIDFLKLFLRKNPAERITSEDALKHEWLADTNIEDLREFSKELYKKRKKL

Regarding `COc1cc(CNCCCCCCNCc2cc(OC)cc3ccccc23)c2ccccc2c1`, the growth inhibition was 94% (active) in assay [1] and 100% (active) in assay [4]. The inhibition (as a rule, the change of the read-out against control, counted positive when it falls) in assay [2] was 57% (active); in assay [3], -5%. Besides, the result in assay [5], in assay [6], in assay [7] and in assay [8] was inactive.

Regarding `COc1ccccc1CN1CCC(NC(=O)c2ccc(-c3cccc(Cl)c3)s2)CC1`, the growth inhibition in assay [1] is 9%; in assay [4], 84% (active). Also, the values for the inhibition in assay [2] and in assay [3] were 49% and -1%, respectively. Moreover, the result in assay [5], in assay [6], in assay [7] and in assay [8] was inactive.

As for `CCCNCc1ccc(-c2ccc(CN(Cc3cccs3)C(=O)C3CCN(C)CC3)cc2)nc1`, the growth inhibition in assay [1] is 35%; in assay [4], 99% (active). Moreover, the inhibition in assay [2] is 10%; in assay [3], -3%. In addition, the outcome in assay [5], in assay [6], in assay [7] and in assay [8] was inactive.

As to `COc1cccc(-c2ccc(C(=O)NC3CCN(Cc4ccc(C(C)(C)C)cc4)CC3)s2)c1`, the growth inhibition in assay [1] was 23%; in assay [4] it was 85% (active). The inhibition in assay [2] was 43%; in assay [3], -2%. For the same compound, the outcome in assay [5], in assay [6], in assay [7] and in assay [8] was inactive.

For the compound `COc1ccc(NC(=O)NC2CCN(c3ccnc4ccccc34)C2)cc1` (stereo not given), the values for the growth inhibition in assay [1] and in assay [4] were -1% and 94% (active), respectively. Also, the inhibition in assay [2] was 3%; in assay [3], 2%. The outcome in assay [5], in assay [6], in assay [7] and in assay [8] was inactive.

For the compound `C[C@@H]1CN(c2cnn(C/C=C/c3ccc(NC(=O)c4ccc(Cl)cc4)cc3)c(=O)c2Cl)C[C@H](C)N1`, the growth inhibition in assay [1] is 82% (active); in assay [4], 88% (active). The values for the inhibition in assay [2] and in assay [3] were 25% and -2%, respectively. Also, the result in assay [5], in assay [6], in assay [7] and in assay [8] was inactive.

As to `COc1cc(C=NNc2cc(C)nc3c(OC)cccc23)cc(OC)c1OC`, the growth inhibition in assay [1] is 49%; in assay [4], 94% (active). The inhibition was 2% in assay [2] and 0% in assay [3]. Moreover, the outcome in assay [5], in assay [6], in assay [7] and in assay [8] was inactive.

As to `CN(c1ccc(NC(=O)Nc2cc(C(F)(F)F)ccc2F)cc1)c1ccnc(NCCN2CCCC2)n1`, the growth inhibition is 1% in assay [1] and 93% (active) in assay [4]. The inhibition was 94% (active) in assay [2] and -2% in assay [3]. For the same compound, the outcome in assay [5], in assay [6], in assay [7] and in assay [8] was inactive.

`COc1ccc(CN2CCCC(C(=O)c3ccc(C(F)(F)F)cc3)C2)c(O)c1` (stereo not given): the results for the growth inhibition in assay [1] and in assay [4] were 88% (active) and 98% (active), respectively. Besides, the results for the inhibition in assay [2] and in assay [3] were -2% and -3%, respectively. In addition, the outcome in assay [5], in assay [6], in assay [7] and in assay [8] was inactive.

As to `CCN(CC)CCCC(C)Nc1ccnc2ccc(-c3ccccc3)cc12` (stereo not given), the growth inhibition in assay [1] was 21%; in assay [4], 98% (active). In addition, the inhibition is 0% in assay [2] and 2% in assay [3]. The outcome in assay [5], in assay [6], in assay [7] and in assay [8] was inactive.

In the case of `Cc1nc(N)nc(N)c1CCCOc1cccc(Cl)c1`, the growth inhibition in assay [1] is -1%; in assay [4], 96% (active). Further, the inhibition in assay [2] was 16%; in assay [3], -4%. In addition, the result in assay [5], in assay [6], in assay [7] and in assay [8] was inactive.

On to `O=S(=O)(c1cccc(Br)c1)N1CCCCC(c2ccc(C(F)(F)F)cc2)=N1`, for which the growth inhibition was 92% (active) in assay [1] and 91% (active) in assay [4]. In addition, the inhibition in assay [2] is 30%; in assay [3] it was -4%. Also, the outcome in assay [5], in assay [6], in assay [7] and in assay [8] was inactive.

On to `CC1(C)N=C(N)N=C(N)N1OCCCNC(=O)c1ccc(C(=O)NCCCON2C(N)=NC(N)=NC2(C)C)cc1`, for which the growth inhibition in assay [1] was 96% (active); in assay [4] it was 91% (active). The values for the inhibition in assay [2] and in assay [3] were 0% and 3%, respectively. For the same compound, the outcome in assay [5], in assay [6], in assay [7] and in assay [8] was inactive.

Take `FC(F)(F)c1ccc2nccc(NCc3ccccc3)c2c1`: the growth inhibition was 56% (active) in assay [1] and 93% (active) in assay [4]. In addition, the inhibition in assay [2] is 18%; in assay [3], -9%. Further, the outcome in assay [5], in assay [6], in assay [7] and in assay [8] was inactive.

For `O=C(NCCc1ccccc1)c1cc(-c2cccnc2)cnc1NCC1CC1`, the results for the growth inhibition in assay [1] and in assay [4] were 35% and 93% (active), respectively. Also, the inhibition is 3% in assay [2] and 6% in assay [3]. The result in assay [5], in assay [6], in assay [7] and in assay [8] was inactive.

Take `c1ccc2c(NCCc3cnc[nH]3)c3ccccc3nc2c1`: the growth inhibition in assay [1] is -1%; in assay [4] it was 91% (active). Moreover, the figures for the inhibition in assay [2] and in assay [3] were 20% and 6%, respectively. For the same compound, the outcome in assay [5], in assay [6], in assay [7] and in assay [8] was inactive.

For `CCn1c(-c2nc(-c3ccc4c(c3)OCO4)cnc2N)nc2cnccc21`, the growth inhibition was 98% (active) in assay [1] and 100% (active) in assay [4]. The values for the inhibition in assay [2] and in assay [3] were 94% (active) and -7%, respectively. Moreover, the result in assay [5], in assay [6], in assay [7] and in assay [8] was inactive.

For the compound `CCN(CC)CCCCCNc1c2ccc(Cl)cc2nc2ccc(OC)cc12`, the growth inhibition in assay [1] and in assay [4] was 99% (active) throughout. Also, the inhibition is 96% (active) in assay [2] and 4% in assay [3]. The result in assay [5], in assay [6], in assay [7] and in assay [8] was inactive.

Turning to `COc1ccc(COc2cc(NCCCN)nc3ccccc23)cc1`, the growth inhibition in assay [1] was 5%; in assay [4] it was 101% (active). Further, the inhibition in assay [2] is 3%; in assay [3] it was -4%. In addition, the outcome in assay [5], in assay [6], in assay [7] and in assay [8] was inactive.

For `Cc1cccc2[nH]c(-c3cccc(-c4cccc(NC(=O)c5csnn5)c4)c3)nc12`, the growth inhibition is 49% in assay [1] and 98% (active) in assay [4]. For the same compound, the inhibition in assay [2] is 10%; in assay [3], 1%. Moreover, the outcome in assay [5], in assay [6], in assay [7] and in assay [8] was inactive.
